Reference: PubChem BioAssay
Results filed as inconclusive are left out. Calls of active or inactive are those of the source.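 The calls were made as follows, unless noted: active = inhibition above 50%, about 3 SD of the validation set; inactive = the rest.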

Legend:
[1] = rapamycin-like changes in RPL19A-GFP expression – cell-based, S. cerevisiae, multiplex flow cytometry, primary screen (AID 1862; in the data active = percent of DMSO control GFP below about 86%;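 also: lower values mimic rapamycin by blocking the RPL19A rise seen in DMSO cells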); details: S. cerevisiae RPL19A-GFP strain, flow cytometry fluorescence, 3 h; at 10 µM; stronger effect = lower value
[2] = TOR pathway GLN3 branch reporter MEP2-GFP changes – S. cerevisiae, multiplex flow cytometry, primary screen (AID 1867;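 active = GFP response, as percent of the DMSO control, above the screen-wide mean plus 3 SD, about 139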;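 also: median GFP channel fluorescence of barcode-gated MEP2-GFP cells measured by flow cytometry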); details: S. cerevisiae MEP2-GFP strain, 3 h, at 10 µM, stronger effect = higher value, 100% means same as DMSO wells
[3] = TOR pathway RTG branch CIT2 reporter changes – S. cerevisiae, GFP fusion, multiplex flow cytometry, primary screen (AID 1870;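 active = percent response above a set limit, the screen-wide mean plus 3 SD, cut at about 130% in these data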;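 also: barcoded CIT2-GFP strain pooled with four other GFP strains with rapamycin as positive control; median GFP fluorescence per well over plate mean of DMSO wells so 100% = DMSO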); details: S. cerevisiae CIT2-GFP expression, 3 h, at 10 µM, stronger effect = higher value
[4] = TOR pathway LAP4-GFP level changes – S. cerevisiae, multiplex flow cytometry, primary screen (AID 1873;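 active = GFP signal, as percent of the solvent control, above the screen mean plus 3 SD, about 149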); details: S. cerevisiae LAP4-GFP expression, 3 h, at 10 µM, stronger effect = higher value
[5] = yeast AGP1-GFP level changes, GLN3 branch – cell-based, multiplex flow cytometry, S. cerevisiae, primary screen (AID 1887;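 active = GFP signal above the screen-wide mean plus 3 SD, that is over about 124.5% of the solvent control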;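 also: AGP1-GFP fusion strain of S. cerevisiae within a five-strain barcoded multiplex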); details: 3 h, at 10 µM, stronger effect = higher value
[6] = reduced mouse 2C T cell binding to pMHC/ICAM-1 vesicles – MLPCN validation set, flow cytometry, LFA-1/ICAM-1 modulator project, pilot screen (AID 2523;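 active = response below a set limit, under 55% cells CD8-positive and vesicle-bound, and CD8 cells' 90th-percentile brightness under 279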;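 as to vesicle binding response: mean PE anti-B7-1 fluorescence of CD8+ cells relative to row control; 100% = QL9-loaded vesicles with DMSO vehicle in the same plate row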); details: 2C mouse CD8+ T cells, at 7 µM, stronger effect = lower value; double positive events: measured here: CD8+/vesicle+ event percentage
[7] = target: Integrin beta-1 (Homo sapiens) + Integrin alpha-4 (Homo sapiens) (UniProt P13612+P05556); assay: alpha4beta1 integrin LIBS antibody binding reduction – U937 cells, HUTS-21 mAb, flow cytometry, validation set, VLA-4 allosteric modulator project, pilot screen (AID 2674); details: HUTS-21 LIBS mAb binding, at 6.7 µM, stronger effect = higher value, binding induced by LDV ligand;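 also: antibody binding induced by the VLA-4 ligand LDV present at three times its Kd; 0% = LDV ligand with antibody and no compound and 100% = antibody without LDV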
Integrin beta-1 (Homo sapiens) + Integrin alpha-4 (Homo sapiens), sequence (P05556 whole entry, looked up): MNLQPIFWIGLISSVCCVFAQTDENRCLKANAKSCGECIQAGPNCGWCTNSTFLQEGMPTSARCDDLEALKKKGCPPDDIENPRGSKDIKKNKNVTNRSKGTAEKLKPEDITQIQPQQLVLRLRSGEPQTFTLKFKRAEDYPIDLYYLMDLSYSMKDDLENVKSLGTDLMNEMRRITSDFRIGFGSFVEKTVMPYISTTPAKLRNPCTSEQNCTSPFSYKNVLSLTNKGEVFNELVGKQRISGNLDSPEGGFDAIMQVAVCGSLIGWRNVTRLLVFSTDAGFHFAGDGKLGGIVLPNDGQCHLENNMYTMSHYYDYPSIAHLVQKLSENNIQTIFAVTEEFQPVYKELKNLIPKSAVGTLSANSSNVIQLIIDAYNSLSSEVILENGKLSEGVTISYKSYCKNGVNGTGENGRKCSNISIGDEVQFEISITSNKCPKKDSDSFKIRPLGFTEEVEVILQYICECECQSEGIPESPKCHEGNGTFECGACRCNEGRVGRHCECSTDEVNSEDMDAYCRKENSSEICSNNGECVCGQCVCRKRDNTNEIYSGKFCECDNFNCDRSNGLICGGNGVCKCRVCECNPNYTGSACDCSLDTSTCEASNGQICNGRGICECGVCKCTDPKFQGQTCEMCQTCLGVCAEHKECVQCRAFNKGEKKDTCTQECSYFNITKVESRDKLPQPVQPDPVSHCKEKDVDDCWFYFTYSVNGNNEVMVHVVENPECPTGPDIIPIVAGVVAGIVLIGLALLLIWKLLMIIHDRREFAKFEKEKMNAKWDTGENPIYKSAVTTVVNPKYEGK
Integrin beta-1 (Homo sapiens) + Integrin alpha-4 (Homo sapiens), sequence (P13612 whole entry, looked up): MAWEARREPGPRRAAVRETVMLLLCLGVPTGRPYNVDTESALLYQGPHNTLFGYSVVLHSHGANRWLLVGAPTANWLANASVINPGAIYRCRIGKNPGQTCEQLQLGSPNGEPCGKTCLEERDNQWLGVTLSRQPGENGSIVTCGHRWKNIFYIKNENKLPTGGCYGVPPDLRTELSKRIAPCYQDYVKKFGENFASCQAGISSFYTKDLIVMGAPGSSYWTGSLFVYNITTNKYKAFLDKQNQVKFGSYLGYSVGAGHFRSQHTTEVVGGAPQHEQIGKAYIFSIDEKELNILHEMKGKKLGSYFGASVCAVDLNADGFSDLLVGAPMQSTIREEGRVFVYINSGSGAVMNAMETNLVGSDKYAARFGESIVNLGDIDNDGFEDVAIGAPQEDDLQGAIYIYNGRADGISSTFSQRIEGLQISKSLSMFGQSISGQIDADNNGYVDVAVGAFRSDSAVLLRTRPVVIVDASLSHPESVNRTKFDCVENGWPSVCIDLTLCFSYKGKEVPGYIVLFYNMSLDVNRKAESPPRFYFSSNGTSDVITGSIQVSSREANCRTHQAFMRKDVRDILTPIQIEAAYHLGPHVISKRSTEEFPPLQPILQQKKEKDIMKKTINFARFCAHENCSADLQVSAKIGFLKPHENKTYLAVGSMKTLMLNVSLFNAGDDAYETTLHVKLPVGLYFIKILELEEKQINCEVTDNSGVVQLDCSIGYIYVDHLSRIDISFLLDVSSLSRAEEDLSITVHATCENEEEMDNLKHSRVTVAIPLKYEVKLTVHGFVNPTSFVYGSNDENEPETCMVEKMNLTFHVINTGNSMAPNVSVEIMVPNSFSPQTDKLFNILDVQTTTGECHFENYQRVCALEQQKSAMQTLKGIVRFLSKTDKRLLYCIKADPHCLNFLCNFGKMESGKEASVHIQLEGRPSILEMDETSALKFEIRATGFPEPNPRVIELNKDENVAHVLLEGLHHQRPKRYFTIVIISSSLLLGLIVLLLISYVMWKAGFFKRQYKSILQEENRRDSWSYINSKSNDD

[8] = calorie-restriction mimetic ROS inhibitors, yeast – validation compound set, pilot screen (AID 2706;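 active = superoxide response below 65% of plate, a cut near 3 SD across the whole screen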;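 also: yeast exposed to compound for one week at 30 degrees C before staining; 100% = mean of all compound wells on the same plate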); details: S. cerevisiae aging, superoxide DHE fluorescence; at 10 µM; stronger effect = lower value
[9] = target: Beta-adrenergic receptor kinase 1 (Homo sapiens) (UniProt P25098); assay: GRK2 binders displacing RNA aptamer, biochemical, validation, human GRK2, bead flow cytometry (AID 488806;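 active = aptamer binding inhibition above 30%, about 3 SD of noise from non-fluorescent compounds; inactive = inhibition at or below 30%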); details: bead-bound GRK2, FAM-aptamer displacement, at 10 µM, stronger effect = higher value
Beta-adrenergic receptor kinase 1 (Homo sapiens), sequence (P25098 whole entry, looked up): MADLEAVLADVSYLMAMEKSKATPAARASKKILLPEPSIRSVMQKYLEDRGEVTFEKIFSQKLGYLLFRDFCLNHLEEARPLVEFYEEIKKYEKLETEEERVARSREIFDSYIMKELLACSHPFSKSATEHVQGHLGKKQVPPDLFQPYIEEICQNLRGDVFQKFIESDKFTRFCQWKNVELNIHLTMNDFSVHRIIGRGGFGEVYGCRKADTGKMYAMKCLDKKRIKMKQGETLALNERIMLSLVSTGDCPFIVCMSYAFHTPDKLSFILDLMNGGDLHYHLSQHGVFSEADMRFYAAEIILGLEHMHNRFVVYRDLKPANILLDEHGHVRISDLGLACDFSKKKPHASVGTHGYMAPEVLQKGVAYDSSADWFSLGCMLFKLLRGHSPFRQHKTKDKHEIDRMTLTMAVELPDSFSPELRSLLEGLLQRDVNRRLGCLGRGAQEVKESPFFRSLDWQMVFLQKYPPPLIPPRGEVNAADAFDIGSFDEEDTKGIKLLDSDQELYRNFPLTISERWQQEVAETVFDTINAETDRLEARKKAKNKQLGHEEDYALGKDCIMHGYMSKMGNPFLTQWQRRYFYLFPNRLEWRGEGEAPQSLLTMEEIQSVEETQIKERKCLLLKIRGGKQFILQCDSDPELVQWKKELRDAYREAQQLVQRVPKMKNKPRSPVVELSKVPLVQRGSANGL

[10] = target: Beta-2 adrenergic receptor (Homo sapiens) (UniProt P07550); assay: agonist-induced loss of surface beta2AR – cell-based, FAP fluorogen, flow cytometry, validation set, pilot screen (AID 504459;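 active = percent response above 42, roughly 3 SD of non-fluorescent test compounds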;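 also: agonist-driven loss of surface beta2AR via internalization measured by FAP dye flow cytometry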); details: Am2.2-beta2AR cells, at 10 µM, stronger effect = higher value
Beta-2 adrenergic receptor (Homo sapiens), sequence (P07550 whole entry, looked up): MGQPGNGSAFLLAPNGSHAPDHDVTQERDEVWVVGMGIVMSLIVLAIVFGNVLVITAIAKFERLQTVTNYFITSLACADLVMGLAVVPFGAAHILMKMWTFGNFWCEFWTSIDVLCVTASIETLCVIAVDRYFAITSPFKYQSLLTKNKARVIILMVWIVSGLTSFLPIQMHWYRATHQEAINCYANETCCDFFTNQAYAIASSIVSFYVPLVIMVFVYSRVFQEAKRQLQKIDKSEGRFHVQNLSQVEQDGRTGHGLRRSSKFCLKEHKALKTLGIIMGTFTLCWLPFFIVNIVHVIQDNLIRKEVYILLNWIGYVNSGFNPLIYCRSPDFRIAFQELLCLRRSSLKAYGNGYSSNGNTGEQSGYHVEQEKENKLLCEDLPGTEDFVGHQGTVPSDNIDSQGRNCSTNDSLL

[11] = target: AP-2 complex subunit beta (Homo sapiens) (UniProt P63010); assay: beta-arrestin/AP2 interaction blockers – biochemical, validation set, GST-AP2 beads, flow cytometry, pilot screen (AID 504541;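 active = inhibition above 54%, about 3 SD of non-fluorescent compounds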;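 also: AP2 carries R879A mutation and is captured from E. coli lysate; bead-bound FITC arrestin peptide fluorescence measuring arrestin peptide binding to AP2; 0% = DMSO wells and 100% = excess unlabeled arrestin peptide control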); details: FITC arrestin peptide, at 10 µM, stronger effect = higher value, AP2 beta2 appendage fragment, R879A mutant
AP-2 complex subunit beta (Homo sapiens), sequence (P63010 whole entry, looked up, the tested form may be a part, one chain of several): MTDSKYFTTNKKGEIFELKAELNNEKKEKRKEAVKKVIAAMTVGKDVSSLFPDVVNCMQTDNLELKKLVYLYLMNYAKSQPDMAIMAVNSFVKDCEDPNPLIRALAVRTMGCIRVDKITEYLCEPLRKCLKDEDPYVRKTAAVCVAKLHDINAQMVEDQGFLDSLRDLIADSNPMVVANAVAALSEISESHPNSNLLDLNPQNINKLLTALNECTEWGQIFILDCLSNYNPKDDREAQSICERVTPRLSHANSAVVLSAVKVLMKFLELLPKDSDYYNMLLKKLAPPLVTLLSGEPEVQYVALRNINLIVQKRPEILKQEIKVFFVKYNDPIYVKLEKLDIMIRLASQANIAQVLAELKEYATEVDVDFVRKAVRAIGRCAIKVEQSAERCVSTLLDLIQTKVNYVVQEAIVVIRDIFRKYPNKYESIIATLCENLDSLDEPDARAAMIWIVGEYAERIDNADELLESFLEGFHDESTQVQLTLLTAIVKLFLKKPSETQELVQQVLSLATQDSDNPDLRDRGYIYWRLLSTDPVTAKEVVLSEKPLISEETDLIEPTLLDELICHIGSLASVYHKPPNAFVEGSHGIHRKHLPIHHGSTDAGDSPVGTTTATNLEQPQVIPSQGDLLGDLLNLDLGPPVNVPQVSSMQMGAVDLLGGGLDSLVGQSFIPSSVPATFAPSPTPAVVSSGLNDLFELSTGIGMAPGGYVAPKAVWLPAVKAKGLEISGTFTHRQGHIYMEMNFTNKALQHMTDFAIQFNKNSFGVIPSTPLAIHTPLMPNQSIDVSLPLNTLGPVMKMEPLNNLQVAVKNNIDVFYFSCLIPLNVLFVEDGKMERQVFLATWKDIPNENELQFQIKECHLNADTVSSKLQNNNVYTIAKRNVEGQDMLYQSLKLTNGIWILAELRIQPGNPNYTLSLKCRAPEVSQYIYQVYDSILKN

[12] = cytosolic pH regulators acting via V-ATPase – S. cerevisiae, pHLuorin, HTS validation (AID 504600; in the data active = response above about 15%;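 also: plate controls were DMSO for no effect and reference compound for full effect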); details: V-ATPase proton transport, at 10 µM, stronger effect = higher value
[13] = tested on: anti-desmoglein-3 scFv antibody binding to human DSG3; assay: blockers of pathogenic pemphigus antibody–desmoglein-3 binding – biochemical, validation compound set, bead-based, flow cytometry, pilot screen (AID 588368;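 active = binding below the plate cutoff, the plate median minus 3 SD, with a reading above zero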;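 also: signal is the median channel fluorescence of bead-bound GFP antibody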); details: Protein G beads, DSG3-Fc, scFv-GFP binding, at 10 µM, stronger effect = lower value
[14] = Nile Red efflux blockade in pump-expressing yeast – validation compound set, multiplex, phenotypic, pilot screen (AID 588506;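 active = efflux inhibition above 0.42, the validation set average plus 4 SD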;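 also: Nile Red retained in cells so higher fluorescence means more efflux inhibition; 0 = negative control wells and 1 = enniatin B 25 µM full block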); details: S. cerevisiae pump-expressing triplex, Nile Red efflux flow cytometry; at 10 µM; stronger effect = higher value; the pumps come from Candida albicans
[15] = target: ATP-binding cassette sub-family B member 6 (Homo sapiens) (UniProt Q9NP58); assay: blockers of ABCB6-driven porphyrin uptake – K562-ABCB6 cells, flow cytometry, validation set, pilot screen (AID 588550;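 active = inhibition above the screen-wide mean plus 3 SD, about 51%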;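 also: 0% = DMSO wells and 100% = benzethonium chloride 70 µM positive control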); details: K562-ABCB6 porphyrin accumulation, 1 h, at 10 µM, stronger effect = higher value
ATP-binding cassette sub-family B member 6 (Homo sapiens), sequence (Q9NP58 whole entry, looked up): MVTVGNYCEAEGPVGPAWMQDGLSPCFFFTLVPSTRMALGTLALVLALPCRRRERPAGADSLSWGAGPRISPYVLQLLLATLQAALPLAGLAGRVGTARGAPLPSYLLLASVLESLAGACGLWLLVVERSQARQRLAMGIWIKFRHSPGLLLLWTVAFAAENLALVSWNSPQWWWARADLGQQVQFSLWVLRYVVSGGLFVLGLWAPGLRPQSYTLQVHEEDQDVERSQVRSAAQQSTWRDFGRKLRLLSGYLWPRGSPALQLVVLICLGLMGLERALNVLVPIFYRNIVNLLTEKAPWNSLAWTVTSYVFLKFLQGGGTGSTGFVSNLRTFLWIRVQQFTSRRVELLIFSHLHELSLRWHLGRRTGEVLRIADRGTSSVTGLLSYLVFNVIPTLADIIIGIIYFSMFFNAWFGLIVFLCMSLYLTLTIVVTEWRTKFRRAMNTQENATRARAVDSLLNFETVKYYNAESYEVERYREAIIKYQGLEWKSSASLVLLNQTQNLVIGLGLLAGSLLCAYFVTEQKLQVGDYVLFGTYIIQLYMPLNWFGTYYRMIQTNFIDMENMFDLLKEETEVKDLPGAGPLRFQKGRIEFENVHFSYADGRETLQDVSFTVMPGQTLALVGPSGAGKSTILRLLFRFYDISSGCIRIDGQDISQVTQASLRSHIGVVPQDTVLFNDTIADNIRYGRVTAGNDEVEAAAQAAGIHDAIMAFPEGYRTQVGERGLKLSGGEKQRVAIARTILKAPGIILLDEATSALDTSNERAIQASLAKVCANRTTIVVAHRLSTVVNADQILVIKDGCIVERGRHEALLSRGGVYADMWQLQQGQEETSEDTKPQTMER

[16] = AML differentiation inducers, ER-HoxA9 marrow cells – cell-based, GFP/MAC1 double positive, flow cytometry, validation set, primary screen (AID 588685;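 active = differentiation response of at least 50%, scaled between solvent and reference control, from cells with both markers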;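 also: compound exposure lasts four days before antibody staining and flow analysis; 0% = DMSO wells and 100% = 5 µM fulvestrant positive control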); details: stronger effect = higher value, normalized: vehicle 0, fulvestrant 100

CCOC(=O)C1NN=C(C(=O)c2ccccc2)C1c1ccc(Cl)cc1 (stereo not given)
inactive: percent of DMSO control GFP [1] 98.3% | GFP response vs DMSO [2] 96.6% | percent response of DMSO control [3] 91.3% | GFP response vs DMSO [4] 93.7% | GFP response, % of DMSO [5] 88.8% | vesicle binding response [6] 192% | inhibition [7] 9.63% | superoxide response (% of plate) [8] 106% | aptamer binding inhibition [9] 3% | response [10] 3.04% | inhibition [11] -2.22% | response [12] -0.54% | binding (% of control) [13] 99% | efflux inhibition (fraction of control) [14] -0.005 | inhibition [15] 9% | differentiation response [16] -6.03%
58.1%: double positive events [6]

CCCn1c(=O)c2[nH]c(C3CCCC3)nc2n(CCC)c1=O
inactive: percent of DMSO control GFP [1] 92.6% | GFP response vs DMSO [2] 137% | percent response of DMSO control [3] 102% | GFP response vs DMSO [4] 82.5% | GFP response, % of DMSO [5] 88.7% | vesicle binding response [6] 193% | inhibition [7] 0.64% | superoxide response (% of plate) [8] 93.3% | aptamer binding inhibition [9] 4% | response [10] -5.24% | inhibition [11] -0.16% | response [12] -6.35% | binding (% of control) [13] 102% | efflux inhibition (fraction of control) [14] -0.13 | inhibition [15] 7% | differentiation response [16] 2.46%
62.8%: double positive events [6]

COc1ccc(C(=O)Nc2ccccc2C(=O)NC(Cc2c[nH]c3ccccc23)C(=O)O)cc1 (stereo not given)
inactive: percent of DMSO control GFP [1] 101% | GFP response vs DMSO [2] 107% | percent response of DMSO control [3] 95.4% | GFP response vs DMSO [4] 92.7% | GFP response, % of DMSO [5] 95.4% | vesicle binding response [6] 174% | inhibition [7] -28.5% | superoxide response (% of plate) [8] 107% | aptamer binding inhibition [9] 3% | response [10] 10.6% | inhibition [11] 51.3% | response [12] -3% | binding (% of control) [13] 99.8% | efflux inhibition (fraction of control) [14] 0.33 | inhibition [15] -16% | differentiation response [16] 22.7%
64.5%: double positive events [6]

CN(C)CC/C=C1\c2ccccc2Sc2ccc(Cl)cc21
inactive: percent of DMSO control GFP [1] 104% | GFP response vs DMSO [2] 110% | percent response of DMSO control [3] 103% | GFP response vs DMSO [4] 106% | GFP response, % of DMSO [5] 106% | vesicle binding response [6] 157% | inhibition [7] 9.63% | superoxide response (% of plate) [8] 88.7% | aptamer binding inhibition [9] -5% | response [10] 19.9% | response [12] -15.9% | binding (% of control) [13] 106% | efflux inhibition (fraction of control) [14] 0.08 | inhibition [15] 9% | differentiation response [16] -17.7%
active: inhibition [11] 54.9%
64.5%: double positive events [6]

COc1ccc2[nH]cc(C3N4CC5(C)CN3CC(C)(C4)C5=O)c2c1 (stereo not given)
59.2%: double positive events [6]
inactive: percent of DMSO control GFP [1] 103% | GFP response vs DMSO [2] 103% | percent response of DMSO control [3] 107% | GFP response vs DMSO [4] 103% | GFP response, % of DMSO [5] 107% | vesicle binding response [6] 138% | inhibition [7] 9.63% | superoxide response (% of plate) [8] 105% | aptamer binding inhibition [9] -2% | response [10] -5.37% | inhibition [11] 10.8% | response [12] 1.5% | binding (% of control) [13] 101% | efflux inhibition (fraction of control) [14] -0.08 | inhibition [15] 2% | differentiation response [16] -11.9%

Cc1cc(OCC(=O)C(C)(C)C)c2c(C)c(C)c(=O)oc2c1
inactive: percent of DMSO control GFP [1] 102% | GFP response vs DMSO [2] 103% | percent response of DMSO control [3] 94.8% | GFP response vs DMSO [4] 118% | GFP response, % of DMSO [5] 98.8% | vesicle binding response [6] 213% | inhibition [7] 2.3% | superoxide response (% of plate) [8] 102% | aptamer binding inhibition [9] 7% | response [10] -4.14% | inhibition [11] 27.4% | response [12] -7.2% | binding (% of control) [13] 101% | efflux inhibition (fraction of control) [14] 0.26 | inhibition [15] 3% | differentiation response [16] 4%
60.4%: double positive events [6]

CC(=O)NS(=O)(=O)c1ccc(N)cc1
62.3%: double positive events [6]
inactive: percent of DMSO control GFP [1] 98.6% | GFP response vs DMSO [2] 101% | percent response of DMSO control [3] 97% | GFP response vs DMSO [4] 101% | GFP response, % of DMSO [5] 104% | vesicle binding response [6] 335% | inhibition [7] 0.59% | superoxide response (% of plate) [8] 101% | aptamer binding inhibition [9] 2% | response [10] -16.2% | inhibition [11] -0.64% | response [12] 0.06% | binding (% of control) [13] 103% | efflux inhibition (fraction of control) [14] 0.04 | inhibition [15] 5% | differentiation response [16] -3.02%

Cc1ccccc1C(=O)NNc1ncnc2c1cnn2C
inactive: percent of DMSO control GFP [1] 104% | GFP response vs DMSO [2] 103% | percent response of DMSO control [3] 91.2% | GFP response vs DMSO [4] 103% | GFP response, % of DMSO [5] 112% | vesicle binding response [6] 146% | inhibition [7] 3.99% | superoxide response (% of plate) [8] 104% | aptamer binding inhibition [9] -2% | response [10] -18.4% | inhibition [11] 15.7% | response [12] -4.35% | binding (% of control) [13] 107% | efflux inhibition (fraction of control) [14] 0.08 | inhibition [15] -17% | differentiation response [16] 6.83%
64.9%: double positive events [6]

CC(C)(Sc1cc(C(C)(C)C)c(O)c(C(C)(C)C)c1)Sc1cc(C(C)(C)C)c(O)c(C(C)(C)C)c1
inactive: percent of DMSO control GFP [1] 101% | GFP response vs DMSO [2] 105% | percent response of DMSO control [3] 107% | GFP response vs DMSO [4] 101% | GFP response, % of DMSO [5] 106% | vesicle binding response [6] 170% | inhibition [7] -2.43% | superoxide response (% of plate) [8] 90.1% | aptamer binding inhibition [9] -5% | response [10] 1.22% | inhibition [11] 10.6% | response [12] -3.38% | binding (% of control) [13] 102% | efflux inhibition (fraction of control) [14] -0.03 | inhibition [15] 21% | differentiation response [16] -17.7%
60.1%: double positive events [6]

COc1ccc(OC)c(NC2=C(Cl)C(=O)N(Cc3ccccc3)C2=O)c1
59.3%: double positive events [6]
inactive: percent of DMSO control GFP [1] 104% | GFP response vs DMSO [2] 105% | percent response of DMSO control [3] 103% | GFP response vs DMSO [4] 103% | GFP response, % of DMSO [5] 99.8% | vesicle binding response [6] 98% | inhibition [7] 4.27% | superoxide response (% of plate) [8] 99.4% | aptamer binding inhibition [9] 0% | response [10] 3% | inhibition [11] 5.66% | response [12] 2.16% | binding (% of control) [13] 107% | efflux inhibition (fraction of control) [14] -0.075 | inhibition [15] 0% | differentiation response [16] -11.9%
